Measured values from PubChem BioAssay (NCI).
The panel holds about 79,000 compounds, 15% with a hit somewhere; the sample as a whole holds those more often. A number with no mark means an inactive call. Activity calls are given as the source filed them. No stated cut-off is given here; in the data, active means growth inhibition above about 70%; inactive means the rest.

Experiments:
[1] = NCI Yeast Anticancer Drug Screen. Data for the rad50 strain (AID 155);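 further: 0% = growth of vehicle-only cultures of the same strain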; details: S. cerevisiae rad50 strain growth inhibition, hits give high values
Procedure, shortened: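 Inhibition values express reduced yeast growth in compound-treated cultures relative to vehicle-treated controls.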

[2] = NCI Yeast Anticancer Drug Screen. Data for the mec2-1 strain (AID 157); details: S. cerevisiae mec2-1 strain, hits give high values
Procedure, shortened: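 Each compound was tested on mec2-1 yeast, a strain altered in DNA damage repair or cell cycle control. Growth inhibition is reported relative to vehicle.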

[3] = NCI Yeast Anticancer Drug Screen. Data for the sgs1 mgt1 strain (AID 161);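 further: 0% = growth of cultures given vehicle only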; details: S. cerevisiae sgs1 mgt1 strain, hits give high values
Procedure, shortened: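 Test agents were incubated with a DNA-repair-mutant yeast strain. Growth was then read and compared against vehicle-treated controls.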

[4] = NCI Yeast Anticancer Drug Screen. Data for the cln2 rad14 strain (AID 165);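 further: 0% = growth equal to vehicle treated cultures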; details: S. cerevisiae cln2 rad14 strain, hits give high values
Procedure, shortened: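 Test compounds were added to cln2 rad14 yeast cultures; inhibition of growth was then determined by comparison with vehicle treatment.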

[5] = NCI Yeast Anticancer Drug Screen. Data for the bub3 strain (AID 167); details: S. cerevisiae bub3 mutant strain, hits give high values
Procedure, shortened: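 Steps: expose the mutant yeast strain to compound; grow alongside vehicle-treated cultures; measure growth; express inhibition against the vehicle cultures.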

[6] = NCI Yeast Anticancer Drug Screen. Data for the mlh1 rad18 strain (AID 175); details: S. cerevisiae mlh1 rad18 strain growth inhibition, hits give high values
Procedure, shortened: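 Inhibition values reflect reduced growth of mutant yeast versus vehicle-treated controls following compound exposure; the mutations affect DNA damage repair.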

[7] = at 5.0 µM (retest, dose inferred, filed as 0.5)
[8] = at 50.0 µM (retest, dose inferred, filed as 5.0)

Compound	growth inhibition [1, 7]	growth inhibition [1, 8]	growth inhibition ([1]; at 50.0 µM)	growth inhibition [2, 7]	growth inhibition [2, 8]	growth inhibition ([2]; at 50.0 µM)	growth inhibition [3, 7]	growth inhibition [3, 8]	growth inhibition ([3]; at 50.0 µM)	growth inhibition [4, 7]	growth inhibition [4, 8]	growth inhibition ([4]; at 50.0 µM)	growth inhibition [5, 7]	growth inhibition [5, 8]	growth inhibition ([5]; at 50.0 µM)	growth inhibition [6, 7]	growth inhibition [6, 8]	growth inhibition ([6]; at 50.0 µM)
COc1ccc(-c2[nH]c(-c3ccc(OC)cc3)c(-c3ccccn3)c2-c2ccccn2)cc1	-4%	16%	80.7% (active)	-16%	18%	91.7% (active)	0%	25%	95.4% (active)	7%	27%	69.5%	4%	-7%	83.5% (active)	-19%	11%	94.7% (active)
COC(=O)c1ccc(CCc2cc(O)ccc2O)cc1	58%	99% (active)	98.8% (active)	74% (active)	100% (active)	98.5% (active)	70% (active)	99% (active)	98% (active)	27%	99% (active)	88.8% (active)	52%	99% (active)	98.5% (active)	88% (active)	99% (active)	98.8% (active)
CCCCc1ccc2nccc(N/N=C/c3ccc(OC)c4ccccc34)c2c1	1%	91% (active)	80% (active)	-27%	89% (active)	69.3%	2%	94% (active)	76.7% (active)	-2%	73% (active)	62.4%	-4%	90% (active)	79% (active)	1%	88% (active)	90.1% (active)
COc1ccccc1NC(=O)/C(=C/n1c(=S)sc2ccccc21)C(C)=O	-19%	14%	38.3%	-19%	14%	48%	7%	20%	63.6%	11%	17%	64.2%	-9%	30%	29.5%	-14%	14%	47%
COc1ccc(NC(=S)N/N=C/c2cccc(C)n2)cc1	8%	98% (active)	67.4%	0%	94% (active)	82.5% (active)	13%	90% (active)	86.5% (active)	23%	88% (active)	83.3% (active)	-22%	85% (active)	85.9% (active)	10%	95% (active)	89.4% (active)
O=NNc1ccc(Sc2ccc3ccccc3c2)cn1	21%	41%	21.5%	24%	36%	12.2%	20%	27%	19.1%	32%	43%	24.8%	30%	37%	35%	25%	47%	51.5%
